# Measured values as given in PubChem BioAssay (EPA / NIEHS).
# Where “and” joins values, the source holds several entries; their conditions need not be identical. Equal entries are not always repeated. Inconclusive results are not listed. More than one record can exist for a structure, and the calls need not agree. Calls of active or inactive are those of the source. The calls were made as follows: active = hit-call score of the fitted dose curve at least 0.9, where 1 is the maximum; inconclusive = response in the unintended direction; inactive = score below 0.9.
# Assays:
# [1] = target: Nuclear receptor subfamily 1 group I member 2 (Homo sapiens) (UniProt O75469); assay: NVS_NR_hPXR: NovaScreen (NVS) Nuclear Receptor Binding Assay for human Pregnane X Receptor (PXR) (AID 2283365);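 also: a drop in FRET signal versus DMSO baseline means the compound binds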
# Sequence of Nuclear receptor subfamily 1 group I member 2 (Homo sapiens) (O75469 whole entry, looked up): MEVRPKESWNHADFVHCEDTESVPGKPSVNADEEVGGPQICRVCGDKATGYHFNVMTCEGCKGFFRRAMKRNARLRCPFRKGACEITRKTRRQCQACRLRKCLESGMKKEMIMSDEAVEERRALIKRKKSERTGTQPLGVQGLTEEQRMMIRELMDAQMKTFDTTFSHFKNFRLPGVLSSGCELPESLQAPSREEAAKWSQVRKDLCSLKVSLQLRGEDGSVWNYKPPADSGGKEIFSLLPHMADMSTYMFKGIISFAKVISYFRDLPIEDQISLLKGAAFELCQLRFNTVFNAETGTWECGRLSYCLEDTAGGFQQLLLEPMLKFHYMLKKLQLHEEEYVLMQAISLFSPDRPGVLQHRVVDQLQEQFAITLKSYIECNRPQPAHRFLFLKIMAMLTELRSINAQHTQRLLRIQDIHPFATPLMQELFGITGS
# Outline: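 Human PXR protein, cell-free; compound added, incubated 2 h, TR-FRET read. Signal decrease vs DMSO = binding. Screened 25 uM duplicate, actives re-run as dilution series.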
# [2] = target: Peroxisome proliferator-activated receptor gamma (Homo sapiens) (UniProt P37231); assay: NVS_NR_hPPARg: NovaScreen (NVS) Nuclear Receptor Binding Assay for human Peroxisome Proliferator-activated Receptor gamma (PPARg) (AID 2283370)
# Sequence of Peroxisome proliferator-activated receptor gamma (Homo sapiens) (P37231 whole entry, looked up): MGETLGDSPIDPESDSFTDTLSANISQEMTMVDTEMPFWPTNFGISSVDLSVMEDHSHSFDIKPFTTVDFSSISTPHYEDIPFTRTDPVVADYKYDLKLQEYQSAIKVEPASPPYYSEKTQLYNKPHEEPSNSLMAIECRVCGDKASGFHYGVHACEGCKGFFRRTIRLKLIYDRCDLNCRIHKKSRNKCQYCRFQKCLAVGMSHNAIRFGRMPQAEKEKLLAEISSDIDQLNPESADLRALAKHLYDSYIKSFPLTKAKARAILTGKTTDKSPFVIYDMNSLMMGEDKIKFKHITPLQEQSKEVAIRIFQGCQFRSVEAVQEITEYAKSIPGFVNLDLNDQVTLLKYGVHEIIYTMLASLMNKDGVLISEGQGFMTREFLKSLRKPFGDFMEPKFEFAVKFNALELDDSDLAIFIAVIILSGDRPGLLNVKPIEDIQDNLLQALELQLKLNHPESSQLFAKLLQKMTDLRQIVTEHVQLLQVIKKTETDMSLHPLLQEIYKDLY
# Outline: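 Chemicals were tested first in duplicate at 25 uM, then in concentration series if active. Binding to cell-free PPARg protein was measured by fluorescence polarization after 2 h, with loss of signal scored against DMSO.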
# [3] = system: guinea pig Dopamine Transporter (DAT), gene 100714898; assay: NVS_TR_gDAT: NovaScreen (NVS) Transporter Assay for guinea pig Dopamine Transporter (DAT) (AID 2283369);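 also: active compounds lower bound radioligand signal relative to DMSO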
# Protocol: NVS_TR_gDAT is a biochemical, single-readout assay that uses extracted gene-proteins from Guinea pig striatal membranes in a tissue-based cell-free assay. Measurements were taken 2 hours after chemical dosing in a 48-well plate.NVS_TR_gDAT is one of one assay component(s) measured or calculated from the NVS_TR_gDAT assay. It is designed to make measurements of radioligand binding, a form of binding reporter, as detected with scintillation counting signals by Filter-based radiodetection technology.Data from the assay component NVS_TR_gDAT was analyzed into 1 assay endpoint. This assay endpoint, NVS_TR_gDAT, was analyzed in the positive analysis fitting direction relative to DMSO as the negative control and baseline of activity. Using a type of binding reporter, loss-of-signal activity can be used to understand changes in the binding as they relate to the gene Slc6a3. Furthermore, this assay endpoint can be referred to as a primary readout, because the performed assay has only produced 1 assay endpoint. To generalize the intended target to other relatable targets, this assay endpoint is annotated to the transporter intended target family, where the subfamily is neurotransmitter transporter.
# Binding assays used specific radioligands (tritiated, iodinated) with non-radioactive competitive displacement ligands in agonist or antagonist protocols (as indicated) and various reference compounds and inhibitors to titrate specific binding to receptors and transporters. Most enzyme assays (CYPs, kinases, phosphatases, proteases, HDACs) used recombinant protein and specific substrates (fluorescence mostly, some colorimetric and radioactive) and inhibitors, followed by a biochemical separation of substrate and product. All assays for the biochemical HTS were initially run in duplicate at a single concentration (10 uM for CYP450 assays and 25 uM for all others). Assay-chemical combinations meeting a pre-defined threshold (e.g., 30% inhibition and other criteria defined below) were then run in singleton concentration-response format with maximum concentration of 20 uM for CYPs and 50 uM for all others. Each assay was run with positive and negative controls, and concurrent controls on every plate. The follow-up (secondary) screen tested active chemical-pairs in concentration series, as well as a few additional assays not tested in the primary screen, some selected negative inactives, and several cases re-run in the concentration series for confirmatory purposes.
# [4] = target: human Dopamine Transporter (DAT), SLC6A3 (gene 6531) (UniProt Q01959); assay: NVS_TR_hDAT: NovaScreen (NVS) Transporter Assay for human Dopamine Transporter (DAT) (AID 2283374);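 also: activity means loss of bound radioligand signal relative to DMSO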
# Sequence of human Dopamine Transporter (DAT), SLC6A3 (gene 6531) (Q01959 whole entry, looked up): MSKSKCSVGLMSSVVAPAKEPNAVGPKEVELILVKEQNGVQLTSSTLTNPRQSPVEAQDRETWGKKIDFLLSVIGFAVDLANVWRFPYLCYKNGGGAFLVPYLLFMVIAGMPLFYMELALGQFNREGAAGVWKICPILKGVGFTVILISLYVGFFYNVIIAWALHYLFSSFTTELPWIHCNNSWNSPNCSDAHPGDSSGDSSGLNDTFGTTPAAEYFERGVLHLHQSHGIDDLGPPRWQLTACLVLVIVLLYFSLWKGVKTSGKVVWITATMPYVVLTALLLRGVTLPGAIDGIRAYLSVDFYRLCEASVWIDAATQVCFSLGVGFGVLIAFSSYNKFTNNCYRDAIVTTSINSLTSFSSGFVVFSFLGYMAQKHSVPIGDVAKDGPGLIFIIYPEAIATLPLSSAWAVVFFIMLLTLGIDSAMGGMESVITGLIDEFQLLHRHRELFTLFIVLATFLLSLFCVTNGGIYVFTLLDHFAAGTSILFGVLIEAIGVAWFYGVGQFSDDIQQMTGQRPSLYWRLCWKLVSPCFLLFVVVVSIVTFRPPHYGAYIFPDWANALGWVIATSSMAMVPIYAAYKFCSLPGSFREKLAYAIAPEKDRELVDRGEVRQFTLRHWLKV
# Outline: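 Extracted human SLC6A3 protein incubated 1 h with radioligand and test chemical; bound fraction separated on filters and counted. Single 25 uM duplicate screen preceded concentration-response follow-up; positive and negative controls on every plate.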
# [5] = system: rat Norepinephrine Transporter (NET), gene 83511; assay: NVS_TR_rNET: NovaScreen (NVS) Transporter Assay for rat Norepinephrine Transporter (NET) (AID 2283373)
# Outline: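 Competitive radioligand displacement at the rat NET using forebrain membrane preparations, 1 h incubation, filter-based scintillation readout. Primary testing in duplicate at a single 25 uM concentration; confirmed actives retested across concentrations.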
# [6] = target: rat Serotonin Transporter (SERT), Slc6a4 (gene 25553) (UniProt P31652); assay: NVS_TR_rSERT: NovaScreen (NVS) Transporter Assay for rat Serotonin Transporter (SERT) (AID 2283375)
# Sequence of rat Serotonin Transporter (SERT), Slc6a4 (gene 25553) (P31652 whole entry, looked up): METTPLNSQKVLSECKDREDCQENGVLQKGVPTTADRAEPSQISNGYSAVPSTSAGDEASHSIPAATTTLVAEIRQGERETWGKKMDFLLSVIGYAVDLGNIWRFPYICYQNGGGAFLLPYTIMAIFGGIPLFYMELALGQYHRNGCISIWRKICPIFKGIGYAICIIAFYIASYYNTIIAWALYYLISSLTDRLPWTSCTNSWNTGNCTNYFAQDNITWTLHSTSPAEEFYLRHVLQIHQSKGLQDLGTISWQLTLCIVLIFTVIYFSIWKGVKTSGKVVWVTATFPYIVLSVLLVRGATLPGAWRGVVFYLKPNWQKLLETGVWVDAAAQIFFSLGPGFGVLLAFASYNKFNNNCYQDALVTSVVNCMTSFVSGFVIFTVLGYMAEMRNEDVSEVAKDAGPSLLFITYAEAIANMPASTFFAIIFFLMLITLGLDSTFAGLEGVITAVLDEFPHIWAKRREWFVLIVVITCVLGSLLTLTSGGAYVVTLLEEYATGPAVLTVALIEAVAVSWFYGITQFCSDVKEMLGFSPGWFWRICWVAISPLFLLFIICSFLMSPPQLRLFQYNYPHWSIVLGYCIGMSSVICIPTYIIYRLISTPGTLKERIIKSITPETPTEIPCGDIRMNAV
# Outline: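 Filtration-based radiodetection quantified loss of specific radioligand binding in rat forebrain membranes after 1 hour of chemical exposure, relative to DMSO. Chemicals were first tested in duplicate at 25 uM.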
# [7] = target: human Norepinephrine Transporter (NET), SLC6A2 (gene 6530) (UniProt P23975); assay: NVS_TR_hNET: NovaScreen (NVS) Transporter Assay for human Norepinephrine Transporter (NET) (AID 2283377);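 also: cell-free membrane protein extracted from CHO cells expressing human NET; displacement of radioligand from human NET seen as loss of scintillation signal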
# Sequence of human Norepinephrine Transporter (NET), SLC6A2 (gene 6530) (P23975 whole entry, looked up): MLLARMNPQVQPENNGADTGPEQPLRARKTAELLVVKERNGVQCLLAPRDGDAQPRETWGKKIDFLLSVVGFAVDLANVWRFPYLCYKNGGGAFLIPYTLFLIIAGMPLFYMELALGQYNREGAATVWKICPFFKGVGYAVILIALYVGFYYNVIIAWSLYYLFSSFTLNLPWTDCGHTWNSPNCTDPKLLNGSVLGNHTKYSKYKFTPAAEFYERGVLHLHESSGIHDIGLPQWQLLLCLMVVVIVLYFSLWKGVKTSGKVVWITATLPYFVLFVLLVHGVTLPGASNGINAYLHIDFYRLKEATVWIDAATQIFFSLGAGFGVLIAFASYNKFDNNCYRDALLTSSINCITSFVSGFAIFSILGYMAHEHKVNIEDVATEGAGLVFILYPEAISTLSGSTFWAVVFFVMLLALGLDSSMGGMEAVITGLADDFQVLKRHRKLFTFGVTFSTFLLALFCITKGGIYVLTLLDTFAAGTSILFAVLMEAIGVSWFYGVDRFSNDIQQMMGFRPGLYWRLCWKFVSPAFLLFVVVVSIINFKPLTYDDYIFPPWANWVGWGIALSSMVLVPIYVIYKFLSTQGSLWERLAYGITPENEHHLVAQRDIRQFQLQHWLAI
# Outline: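 In this cell-free binding screen, chemicals at 25 uM (duplicate) compete with a radioligand for CHO-derived human NET over 1 hour, with filter-based radiodetection.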
# [8] = target: mouse Estrogen Receptor alpha (Era), Esr1 (gene 13982) (UniProt P19785); assay: NVS_NR_mERa: NovaScreen (NVS) Nuclear Receptor Binding Assay for mouse Estrogen Receptor alpha (Era) (AID 2283378);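 also: hit means loss of bound radioligand signal relative to DMSO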
# Sequence of mouse Estrogen Receptor alpha (Era), Esr1 (gene 13982) (P19785 whole entry, looked up): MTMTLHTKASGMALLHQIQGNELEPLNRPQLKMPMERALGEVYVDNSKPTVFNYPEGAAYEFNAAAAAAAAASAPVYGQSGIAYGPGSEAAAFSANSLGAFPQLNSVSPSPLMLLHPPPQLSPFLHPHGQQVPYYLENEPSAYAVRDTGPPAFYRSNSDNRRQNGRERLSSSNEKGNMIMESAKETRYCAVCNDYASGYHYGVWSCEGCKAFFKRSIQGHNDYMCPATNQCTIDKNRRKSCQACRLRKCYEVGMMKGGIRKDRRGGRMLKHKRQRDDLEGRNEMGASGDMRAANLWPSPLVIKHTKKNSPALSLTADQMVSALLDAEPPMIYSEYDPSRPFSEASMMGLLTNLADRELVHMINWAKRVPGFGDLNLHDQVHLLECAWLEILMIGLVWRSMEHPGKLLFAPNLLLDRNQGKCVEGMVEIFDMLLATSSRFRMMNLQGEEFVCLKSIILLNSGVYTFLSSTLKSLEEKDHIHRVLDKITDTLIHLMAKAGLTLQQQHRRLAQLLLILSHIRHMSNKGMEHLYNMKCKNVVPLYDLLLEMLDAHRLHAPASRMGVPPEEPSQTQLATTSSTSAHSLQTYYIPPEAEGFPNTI
# Outline: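 Extracted mouse Era incubated with tritiated or iodinated radioligand plus test chemical, 18 h. Bound fraction separated on filters, counted by scintillation. DMSO = negative control/baseline; duplicate single-point at 25 uM, then concentration-response follow-up.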
# [9] = target: guinea pig Sigma Receptor, Non-selective Binding, SIGMAR1 (gene 100135589) (UniProt Q60492); assay: NVS_OR_gSIGMA_NonSelective: NovaScreen (NVS) Nuclear Receptor Binding Assay for guinea pig Sigma Receptor, Non-selective Binding (AID 2283367)
# Sequence of guinea pig Sigma Receptor, Non-selective Binding, SIGMAR1 (gene 100135589) (Q60492 whole entry, looked up): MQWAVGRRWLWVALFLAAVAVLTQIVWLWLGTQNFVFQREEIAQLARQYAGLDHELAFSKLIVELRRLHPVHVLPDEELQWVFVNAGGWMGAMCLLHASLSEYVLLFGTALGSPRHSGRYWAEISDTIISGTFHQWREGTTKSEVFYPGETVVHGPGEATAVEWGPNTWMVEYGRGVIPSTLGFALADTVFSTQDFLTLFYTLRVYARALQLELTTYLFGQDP
# Outline: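 Test chemicals were screened in duplicate at 25 uM, then in concentration series if active, against radioligand binding to guinea pig brain membranes; filtration and scintillation counting at 1 h measured remaining bound ligand.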
# [10] = target: human Adenosine Transporter (Adot), SLC29A1 (gene 2030) (UniProt Q99808); assay: NVS_TR_hAdoT: NovaScreen (NVS) Transporter Assay for human Adenosine Transporter (Adot) (AID 2283368)
# Sequence of human Adenosine Transporter (Adot), SLC29A1 (gene 2030) (Q99808 whole entry, looked up): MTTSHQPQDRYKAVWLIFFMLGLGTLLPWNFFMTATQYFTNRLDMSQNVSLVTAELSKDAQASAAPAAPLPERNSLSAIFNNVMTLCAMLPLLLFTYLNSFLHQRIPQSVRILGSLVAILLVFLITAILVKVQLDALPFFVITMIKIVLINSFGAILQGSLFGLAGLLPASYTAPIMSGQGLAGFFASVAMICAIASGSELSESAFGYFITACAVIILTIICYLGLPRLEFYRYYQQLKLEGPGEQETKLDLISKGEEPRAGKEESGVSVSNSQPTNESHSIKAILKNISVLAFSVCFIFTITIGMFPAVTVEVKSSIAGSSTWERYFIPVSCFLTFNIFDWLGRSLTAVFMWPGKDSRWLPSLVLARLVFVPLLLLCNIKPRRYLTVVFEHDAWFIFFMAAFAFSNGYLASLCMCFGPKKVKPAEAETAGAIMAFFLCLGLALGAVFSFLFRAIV
# Outline: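 Binding displacement on U937 extracted protein, read 1 h post-dose by filtration and scintillation counting. Primary duplicate test at 25 uM, then singleton concentration series with 50 uM top; DMSO baseline.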
structure (smiles),measurement,setting,value
O=C(O)C1=NN(c2ccc(S(=O)(=O)O)cc2)C(=O)C1,outcome,[1],inactive
CCC(C)(C)C1CCC(OC)CC1 (configuration not stated),outcome,[1],inactive
CC(C)C(=O)c1ccccc1,outcome,[1],inactive
CCC(C)(CCCC(C)C)OC(C)=O (configuration not stated),outcome,[1],inactive
CCCCCCCCCCCCS,outcome,[1],inactive
same,outcome,[2],inactive
C[C@]12CC[C@@H]3c4ccc(O)cc4CC[C@H]3[C@@H]1CC[C@@H]2O,outcome,[1],inactive
same,AC50,[3],1.74 µM (active)
same,outcome,[2],inactive
same,AC50,[4],0.17 µM (active)
C#C[C@]1(O)CC[C@H]2[C@@H]3CCc4cc(O)ccc4[C@H]3CC[C@@]21C,AC50,[3],1.32 µM (active)
same,AC50,[2],15.6 µM (active)
same,outcome,[2],inactive
same,AC50,[5],5.14 µM (active)
same,AC50,[4],0.463 µM (active)
same,AC50,[6],2.39 µM (active)
same,AC50,[7],514 nM (active) and 517 nM (active) and 623 nM (active)
CC1=CCC(=C(C)C)CC1,outcome,[1],inactive
same,outcome,[2],inactive
CCCCC/C=C\C=C\C(=O)OCC,AC50,[1],9.24 µM (active)
CC(=O)OC/C=C(C)/C=C/C=C(C)/C=C/C1=C(C)CCCC1(C)C,AC50,[1],2.21 µM (active)
CCC(C)(C)C1CCC(=O)CC1,outcome,[1],inactive
same,outcome,[8],inactive
NCCN1CCNCC1,outcome,[1],inactive
CCO[Si](CC)(OCC)OCC,outcome,[1],inactive
CC(C)(O)CCc1ccccc1,AC50,[3],25 µM (active)
same,outcome,[4],inactive
CC/C(=C(\c1ccccc1)c1ccc(OCCN(C)C)cc1)c1ccccc1,outcome,[1],inactive
same,AC50,[9],0.491 µM (active)
same,AC50,[3],3.1 µM (active)
same,outcome,[2],inactive
same,AC50,[4],6.98 µM (active)
same,AC50,[7],3.85 µM (active)
[Cl][Dy]([Cl])[Cl],AC50,[3],17.4 µM (active)
O=C(O)c1ccccc1O,outcome,[2],inactive
CCCCCC1CCC(=O)O1 (configuration not stated),outcome,[1],inactive
same,outcome,[2],inactive
CN(C)C,outcome,[1],inactive
CCNC(=S)NCC,outcome,[1],inactive
same,outcome,[8],inactive
CN1CCc2cccc3c2[C@H]1Cc1ccc(O)c(O)c1-3,AC50,[1],0.26 µM (active)
same,outcome,[2],inactive
same,AC50,[8],0.309 µM (active)
CCCCCCOc1ccc(O)cc1,outcome,[1],inactive
same,outcome,[2],inactive
same,AC50,[8],0.174 µM (active)
CN(C)C(=O)Nc1ccccc1,outcome,[1],inactive
CCCCCCCCCCOC(=O)c1ccccc1C(=O)OCCCCCCCC,outcome,[1],inactive
[O-]/[N+](=N\O)c1ccccc1,outcome,[1],inactive
same,outcome,[2],inactive
CC(C)CCCC(C)(C)O,outcome,[2],inactive
CCCCCC(=O)O[C@]1(C(C)=O)CC[C@H]2[C@@H]3CCC4=CC(=O)CC[C@]4(C)[C@H]3CC[C@@]21C,outcome,[1],inactive
same,outcome,[8],inactive
C=CC(O)CCCCC (configuration not stated),outcome,[1],inactive
CC(=O)Oc1c(C)c(C)c2c(c1C)CC[C@@](C)(CCC[C@H](C)CCC[C@H](C)CCCC(C)C)O2,outcome,[1],inactive
same,outcome,[2],inactive
CCCCCCCCCCCCN1CCOCC1,outcome,[1],inactive
same,outcome,[2],inactive
c1ccc2scnc2c1,outcome,[1],inactive
CCCCCCCCCCCCOCCOS(=O)(=O)O,AC50,[1],25 µM (active)
same,AC50,[8],29.4 µM (active)
CNC(=C[N+](=O)[O-])NCCSCc1ccc(CN(C)C)o1,outcome,[2],inactive
O=C(c1ccc(OCCN2CCCCC2)cc1)c1c(-c2ccc(O)cc2)sc2cc(O)ccc12,AC50,[1],1.7 µM (active) and 3.59 µM (active) and 1.46 µM (active)
same,AC50,[9],4.67 µM (active)
same,AC50,[10],14.6 µM (active)
same,AC50,[3],2.14 µM (active)
same,AC50,[4],1.76 µM (active)
same,AC50,[6],9.25 µM (active)
same,AC50,[7],0.366 µM (active)
CCOC(=O)C=Cc1ccccc1,outcome,[4],inactive
CCC(=O)OCC=Cc1ccccc1,AC50,[4],29.2 µM (active)
CC(C)Cc1ccccc1,outcome,[6],inactive
